# In the library only some 1.2% were active in any assay of this set; here they are far more common.
# BRCA1 expr up: activators of BRCA1 expression. MCF7-BRCA1-FFLuc reporter, luminescence, 48 h; response scale: scaled: vehicle 0%, 10 µM genistein 100%. Potency, µM (top dose mostly 46.1 µM), without a hit: top-dose activation, hits mostly activators. 380,000 compounds, 1.1% hits. AID 624202; further: nearly all actives have a fitted effect of over 80% in size
#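 Luminescence from a BRCA1-driven firefly luciferase in MCF7 cells was the read-out, taken 15 min after substrate addition following 48 h compound exposure at 37 °C. Data were normalized to a 10 microM genistein control and DMSO vehicle.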
# RGS12 GoLoco inh: blocks human Gai1 binding to RGS12 GoLoco peptide, red readout; P63096; Gai1:RGS12 GoLoco peptide FP, rhodamine, 10 min; Potency, µM (titrated, usually from 61.6 µM), for the others: at the top dose activity, negative = inhibition, most hits filed as inhibitors; 230,000 compounds, 0.44% hits; active means well fitted inhibition curve with a large enough effect, not every such curve was filed as active; inactive means no such curve, though single readings can be large or run the other way; further: on the % scale 0 is the no-effect control and ±100 the full control effect; nearly all actives have a fitted effect of over 30% in size
# ERG Ets-DNA blk: inhibitors of human ERG Ets domain-DNA interaction | P11308 | fluorescence polarization, His-ERG Ets domain / labelled DNA | Potency, µM (highest dose often 76.9 µM), without a hit: at the highest dose FP activity, negative = inhibition, most hits filed as inhibitors | 370,000 compounds, 0.028% hits | AID 624246; active means well fitted inhibition curve with a large enough effect in the polarisation, with a control signal flat; inconclusive means small, poorly fitted or top-dose-only effect, or effect the other way, or a change in a side signal; inactive means no such curve, though single readings can be large or run the other way; the % refers to the polarisation;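 further: polarization taken with two DNA probes labelled with fluorescein and Texas red; % of control where 0% means no effect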
# Target sequence (P11308 whole entry, looked up, the tested form may be a part): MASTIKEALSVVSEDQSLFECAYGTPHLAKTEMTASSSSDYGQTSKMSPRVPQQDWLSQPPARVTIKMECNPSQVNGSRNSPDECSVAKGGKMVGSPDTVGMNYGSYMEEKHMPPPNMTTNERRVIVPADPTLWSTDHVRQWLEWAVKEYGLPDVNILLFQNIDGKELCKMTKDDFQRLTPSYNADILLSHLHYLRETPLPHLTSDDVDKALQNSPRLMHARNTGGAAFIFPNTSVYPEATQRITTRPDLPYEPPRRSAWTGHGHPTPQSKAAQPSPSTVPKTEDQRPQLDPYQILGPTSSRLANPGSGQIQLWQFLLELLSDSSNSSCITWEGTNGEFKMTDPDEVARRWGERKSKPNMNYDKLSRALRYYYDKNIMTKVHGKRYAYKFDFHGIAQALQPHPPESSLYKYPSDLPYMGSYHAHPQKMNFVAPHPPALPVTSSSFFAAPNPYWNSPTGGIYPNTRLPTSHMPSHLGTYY
#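 His-tagged ERG Ets domain (1 uM in the protein solution; 300mM KCl, 50mM Tris-HCl, 1mM EDTA, 1mM DTT, pH 7.5) received compound, then a probe mix of 5 nM fluorescein-DNA and 100nM Texas-615-DNA. Fluorescence polarization was read for both dyes.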
# Apoferritin bind: candidate novel general anesthetic via apoferritin binding; 350,000 compounds, 0.074% hits; apoferritin/1-aminoanthracene competitive binding, fluorescence; P02791; Potency, µM (doses to about 77.5 µM), without a hit: at the highest dose activity change, negative = displacement, most hits filed as inhibitors; further: on the % scale 0 is the no-effect control and ±100 the full control effect; nearly all actives have a fitted effect of over 20% in size
# Target sequence (P02791 2-175 limits assumed): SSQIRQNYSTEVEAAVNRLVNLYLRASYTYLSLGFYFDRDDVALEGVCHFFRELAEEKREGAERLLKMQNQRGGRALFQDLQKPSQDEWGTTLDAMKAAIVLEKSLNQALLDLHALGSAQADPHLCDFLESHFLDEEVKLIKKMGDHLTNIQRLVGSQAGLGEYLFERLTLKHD
#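 Horse-spleen apoferritin (10 uM) in 50% saturated 1-aminoanthracene in PBS was incubated 10 min at room temperature with compound. Fluorescence (ex 380, em 535 nm) was normalized to free and bound 1-AMA, with concentration-response fitted by a four-parameter Hill equation.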
# * marks the source's active call; other numbers are inactive results; ? = inconclusive; / = no result given; ! = not confirmed by another sample; [ ] = remark or other dose. Unless noted, the call rests on the fitted dose curve; in most records, active means well fitted curve in the direction sought with a large enough effect; inconclusive means small, poorly fitted or top-dose-only effect, or another doubt; inactive means no such curve, though single readings can be large; an effect the other way counts as inactive or inconclusive. Potency means the concentration at half of the fitted maximal effect.
SMILES,BRCA1 expr up,RGS12 GoLoco inh,ERG Ets-DNA blk,Apoferritin bind
C#CCNC(=O)/C=C/c1ccc(OC)cc1,13µM*,5%,3%,-6%
Cc1cc(C)nc(SCC(=O)N/N=C/c2cccn2-c2ccc(O)cc2)n1,-19%,3.2µM*,3%,-17%
O=C(c1ccc(OCC2CCCO2)cc1)N1CCN(c2ccccc2)CC1 (stereo not given),0%,-5%,-25%,-24%
NC(=O)c1c(NC(=O)c2cnccn2)sc2c1CCCC2,7.9µM*,4%,-26%,-13%
Cc1ccc(C(=O)CN2C(=O)NC3(CCCCCC3)C2=O)c(C)c1,6.3µM*,/,0%,/
Cc1cc(C(=O)COC(=O)c2cc(Cl)ccc2N)c(C)n1Cc1ccco1,2.8µM*,1%,1%,-4%
C[N+]1(C)CCc2cc(O)c(O)cc2[C@H]1Cc1ccc(O)c(O)c1,/,-6%[14.2 µM],/,/
NS(=O)(=O)c1nn2cc(-c3ccccc3)nc2s1,/,/,/,-1%
CCCCOc1ccc(-c2ncc(N)cn2)cc1,2.5µM*,10%,-1%,-7%
Cc1ccc(Nc2nc(Nc3ccc(Cl)cc3)nc(N3CCOCC3)n2)cc1,-20%,/,/,/
Cc1ccccc1Nc1nc(N)nc(COC(=O)c2ccccc2)n1,14µM*,138%,-17%,0%
C=CCN(CC=C)c1ccc(/C=C/c2ccnc3ccccc23)cc1,18%,/,/,/
Cc1ccc(S(=O)(=O)n2nc(-c3ccco3)nc2SCc2ccccc2)cc1,11µM*,0%,-7%,?
CCCCN1C(=O)/C(=C/C=C2\SCCN2C)SC1=S,7.1µM*,58%,-15%,?
N#CCCCS(=O)(=O)c1nnnn1-c1ccc(F)cc1Br,/,6%,/,/
CCCCCCCCCOC(=O)CNc1nc(C#N)nc(NCC(=O)OCCCCCCCCC)n1,2%,/,/,/
O=C(Cc1cccs1)NCc1ccccc1Br,2.2µM*,/,15%,-1%
Cc1cccc(NC(=O)Nc2ccc3c(c2)CCC3)c1,4.5µM*,/,-3%,-7%
CCCCCC(=O)Nc1ccc2ccccc2c1,2.8µM*,11%,3%,-15%
O=C(COC(=O)CNC(=O)c1ccccc1)Nc1nc(-c2ccccc2)cs1,6.3µM*,8%,-2%,?
COc1cc(/C=C2\S/C(=N/S(=O)(=O)Cc3ccccc3)NC2=O)c([N+](=O)[O-])cc1OC,1%,11%,0%,5%
Nc1c(C(=O)O)cnc2c(-c3ccc(Cl)cc3)cnn12,-46%,7%,-15%,-1%
Cc1occc1C(=O)N/N=C/C=C/c1ccc(N(C)C)cc1,?,/,-7%,420%
CN(C)CCCNc1cc(C(C)(C)C)nc2c(-c3ccccc3)cnn12,5.6µM*,14%,2%,-9%
COc1ccccc1Nc1nc(-c2cccnc2)cs1,10µM*,/,4%,-17%
SMILES,BRCA1 expr up,RGS12 GoLoco inh,ERG Ets-DNA blk,Apoferritin bind
C/C(=N\NC(=O)c1ccn(C)n1)c1ccc(NC(=O)C2CCCC2)cc1,2%,12%,3%,-9%
CNc1nc(-c2ccc3c(c2)CCN3C(=O)c2ccccc2C)cs1,2µM*,17%,7%,-8%
Cc1c2c(c(O)c3c(O)cccc13)C(=O)O[C@H]2C1C(N(C)C)C(O)=C(C(N)=O)C(=O)[C@H]1O (stereo not given in full),/,/,/,0%
O=C(c1cc(COc2cccc(C(F)(F)F)c2)on1)N1C[C@H]2CC[C@H]1C2,13µM*,/,11%,?
O=C(Nc1c(Cl)cc([N+](=O)[O-])cc1Cl)c1cc(Cl)cc(Cl)c1O,-16%,/,/,/
COc1ccc(C2CC(c3ccc(C)o3)=NN2C(C)=O)cc1 (stereo not given),6.3µM*,5%,/,-9%
N#C/C(=C/c1ccc(N2CCCCC2)o1)C(=O)Nc1ccc2ccccc2c1,40%,-161%,?,-14%
O=C(/C=C/c1cccs1)Nc1cccnc1,11µM*,19%,/,-5%
Cc1nc(N2CCN(C)CC2)c2nnn(Cc3ccccc3)c2n1,6%,/,/,/
O=C(NCCOc1ccccc1Cl)c1cc(F)c(F)cc1Cl,7.1µM*,/,-2%,-18%
O=C(COc1ccccc1C(=O)Nc1cccc([N+](=O)[O-])c1)Nc1ccc(Br)cc1,-2%,/,/,/
COc1ccc(-c2onc(C)c2C)cc1S(=O)(=O)Nc1ccc(OC(F)(F)F)cc1,/,/,1%,-4%
COc1ccc(-c2nc3ccccc3nc2-c2ccccc2)cc1,0%,-1%,0%,-15%
COc1cc(/C=C/c2nc3ccccc3c(=O)[nH]2)ccc1OC(F)F,3.2µM*,/,-2%,4%
Nc1nc(NC2CC2)c2ncn([C@H]3C=C[C@@H](CO)C3)c2n1,/,2%,/,/
O=C(CNC(=O)c1cccs1)c1ccc(Br)cc1,5.6µM*,/,10%,-3%
Cc1ccc(S(=O)(=O)N2CCc3nc(COc4ccccc4)c4c(c3C2)CO[C@@H](C)C4)cc1,/,7%[14.2 µM],/,/
CN(C)c1ncc2nc(-c3cccs3)c(=O)n(C[C@H]3CCCO3)c2n1,/,13%,/,/
O=C(Cc1csc(NC(=O)Nc2ccc(Cl)cc2)n1)NCc1ccccn1,11µM*,/,-13%,/
O=C(O)c1ccc(-c2nnc(-c3cccc(Br)c3)o2)cc1,2.8µM*,/,7%,12%
CC1(C)CCc2cc(S(=O)(=O)N3CCN(S(=O)(=O)c4c(F)cccc4F)CC3)ccc2O1,7.9µM*,/,/,/
Cn1c(N)c(C(=O)COC(=O)Cc2c(F)cccc2Cl)c(=O)n(C)c1=O,-18%,/,2%,/
O=C(NCc1ccccn1)Nc1cccc(Cl)c1Cl,10µM*,/,-8%,-7%
CSc1ccccc1OCc1cc(C(=O)N(C)C(C)c2ccccn2)no1 (stereo not given),-2%,/,6%,?
CC(/C=C/C=C(\C)C(=O)O[C@@H]1O[C@H](CO[C@@H]2O[C@H](CO)[C@@H](O)[C@H](O)[C@H]2O)[C@@H](O)[C@H](O)[C@H]1O)=C\C=C\C=C(C)\C=C\C=C(/C)C(=O)O[C@@H]1O[C@H](CO[C@@H]2O[C@H](CO)[C@@H](O)[C@H](O)[C@H]2O)[C@@H](O)[C@H](O)[C@H]1O,/,4%,/,/
SMILES,BRCA1 expr up,RGS12 GoLoco inh,ERG Ets-DNA blk,Apoferritin bind
CCOC(=O)c1cnn(-c2ccc(C)cc2)c1N,11µM*,0%,0%,-4%
CCN1CCN(CCC(=O)Nc2ccc(C)cc2)CC1,-3%,/,-2%,-4%
Cc1cc(C)nc(N/N=C/c2ccccc2)n1,93%,11%,5%,-11%
COc1ccc2occ(C(=O)c3ccc(N)cc3)c2c1,?,/,0%,-19%
NC(=O)c1ccc(NC(=O)C2CCCO2)cc1 (stereo not given),27%,10%,5%,-8%
Fc1ccc(Cc2cn3cc(-c4ccc(Cl)cc4)nc3s2)cc1,0.89µM*,/,-17%,0%
COc1ccc(NC(=O)NC23CC4CC(CC(C4)C2)C3)cc1OC,10%,0%,-5%,-15%
CCOC(=O)NCc1ccc2[nH]c(C)cc2c1,13%,/,4%,?
Clc1cccc(CNc2ncnc3nc[nH]c23)c1,6%,/,/,/
COc1ccc2nc3ccccc3nc2c1,13µM*,-9%,3%,126%
O=c1[nH]c2ccccc2nc1/C=C/c1ccccc1,4µM*,-7%,7%,-13%
CC(=O)c1cccc(Nc2ccc(Br)cc2)c1,10µM*,/,/,/
COc1cccc(CNC(=O)Cn2nc(-c3ccc(Cl)cc3)ccc2=O)c1,3%,4%,5%,6.3µM*!
COc1ccc(/C=C2\CCCc3c2nc2ccccc2c3C(=O)O)cc1OC,/,25µM*,/,252%
O=C(NC(NC(=S)Nc1ccc(F)c([N+](=O)[O-])c1)C(Cl)(Cl)Cl)C(c1ccccc1)c1ccccc1 (stereo not given),/,/,/,-11%

# Screening data deposited in PubChem BioAssay by National Center for Advancing Translational Sciences (NCATS).
